Source: PubChem BioAssay (NCATS)
Records with an inconclusive call do not appear. The source made the active and inactive calls. Unless noted, calls come from the whole dose curve; as a rule, active = well fitted curve in the direction sought with a large enough effect; inconclusive = small, poorly fitted or top-dose-only effect, or another doubt; inactive = no such curve, though single readings can be large; an effect the other way counts as inactive or inconclusive.

How the values were obtained:
[1] = qHTS assay for small molecule antagonists of peroxisome proliferator-activated receptor delta signaling (AID 588535; active = well fitted inhibition curve with a large enough effect in the signal ratio, with a control signal flat, not every such curve was filed as active; the % refers to the signal ratio;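 for max response: cells co-treated with a PPAR-delta agonist as stimulator during compound exposure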); settings: HEK293T PPARd-UAS-bla, beta-lactamase FRET ratio, 18 h; 460 nm channel
In short: (§1)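 Titrations were run on PPAR-delta-UAS-bla HEK293T cells in charcoal/dextran-stripped serum, incubated 18 h at 37 C. CCF4 fluorescence (460/530 nm) after 2 h RT; Hill equation yields IC50 and maximal response.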

[2] = molecular target: Peroxisome proliferator-activated receptor delta (Homo sapiens) (UniProt Q03181); assay: as above; settings: HEK293T PPARd-UAS-bla, beta-lactamase FRET ratio, 18 h; series mostly up to 76.7 µM
Peroxisome proliferator-activated receptor delta (Homo sapiens), sequence (Q03181 whole entry, looked up): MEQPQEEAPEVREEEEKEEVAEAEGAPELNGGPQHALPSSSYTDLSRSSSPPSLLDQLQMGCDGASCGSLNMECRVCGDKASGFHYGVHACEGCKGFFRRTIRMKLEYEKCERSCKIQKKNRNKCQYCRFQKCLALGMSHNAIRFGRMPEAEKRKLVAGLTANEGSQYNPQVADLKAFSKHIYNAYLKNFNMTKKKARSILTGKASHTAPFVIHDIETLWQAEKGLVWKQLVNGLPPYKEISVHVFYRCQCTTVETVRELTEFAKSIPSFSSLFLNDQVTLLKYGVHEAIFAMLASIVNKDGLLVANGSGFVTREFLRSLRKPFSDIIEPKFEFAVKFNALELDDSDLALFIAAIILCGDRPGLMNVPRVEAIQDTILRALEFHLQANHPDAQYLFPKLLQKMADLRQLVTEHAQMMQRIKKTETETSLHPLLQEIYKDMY
In short: as §1

[3] = molecular target: Vitamin D3 receptor (Homo sapiens) (UniProt P11473); assay: qHTS assay for small molecule antagonists of vitamin D receptor signaling (AID 588541; calls by dose curve;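 note: receptor activated by calcitriol during compound treatment; % is set by controls: 0 for no effect and ±100 for the full control effect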); settings: HEK293T VDR-UAS-bla, beta-lactamase ratio, antagonist mode; series mostly up to 76.7 µM
Vitamin D3 receptor (Homo sapiens), sequence (P11473 whole entry, looked up): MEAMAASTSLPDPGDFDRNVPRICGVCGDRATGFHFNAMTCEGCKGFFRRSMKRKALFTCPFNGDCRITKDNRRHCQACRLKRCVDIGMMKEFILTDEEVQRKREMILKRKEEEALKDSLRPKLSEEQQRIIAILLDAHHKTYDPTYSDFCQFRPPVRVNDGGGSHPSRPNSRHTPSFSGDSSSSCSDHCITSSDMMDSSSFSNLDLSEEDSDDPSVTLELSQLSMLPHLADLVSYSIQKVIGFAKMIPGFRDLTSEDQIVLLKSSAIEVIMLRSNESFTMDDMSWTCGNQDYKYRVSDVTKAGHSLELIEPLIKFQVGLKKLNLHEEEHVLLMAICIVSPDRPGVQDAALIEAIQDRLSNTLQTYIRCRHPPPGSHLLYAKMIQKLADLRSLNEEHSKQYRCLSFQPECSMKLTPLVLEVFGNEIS
In short: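 Antagonist-mode beta-lactamase reporter assay: HEK293T VDR-UAS-bla cells were exposed to titrated compound alongside 1-alpha,25-dihydroxyvitamin D3 at 3 nM final for 16 h. Values were normalized to the 50 nM agonist control and DMSO basal, with IC50 and efficacy from Hill equation fits.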

[4] = molecular target: Vitamin D3 receptor (Homo sapiens) (UniProt P11473); assay: qHTS assay for small molecule agonists of vitamin D receptor signaling (AID 588543; calls by dose curve;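 note: 0% = DMSO basal and 100% = reference agonist control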); settings: HEK293T VDR-UAS-bla, beta-lactamase ratio, 16 h; series mostly up to 76.8 µM
In short: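 Reporter cells (HEK293T, VDR-UAS-bla) were seeded in medium with 2% charcoal-stripped serum and incubated 5 h, then compounds in concentration series were added for 16 h at 37 °C. Stimulation was scaled between DMSO basal and 50 nM 1α,25-dihydroxyvitamin D3.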

[5] = qHTS assay for small molecule agonists of retinoid X receptor alpha signaling (AID 588544; calls by dose curve;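 for activation: 0% = DMSO basal wells and 100% = reference agonist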); settings: HEK293T RXRa-UAS-bla, beta-lactamase reporter, 18 h; 530 nm emission
[6] = molecular target: Retinoic acid receptor RXR-alpha (Homo sapiens) (UniProt P19793); assay: as above; settings: HEK293T RXRa-UAS-bla, beta-lactamase reporter, 18 h; series mostly up to 76.7 µM
Retinoic acid receptor RXR-alpha (Homo sapiens), sequence (P19793 whole entry, looked up): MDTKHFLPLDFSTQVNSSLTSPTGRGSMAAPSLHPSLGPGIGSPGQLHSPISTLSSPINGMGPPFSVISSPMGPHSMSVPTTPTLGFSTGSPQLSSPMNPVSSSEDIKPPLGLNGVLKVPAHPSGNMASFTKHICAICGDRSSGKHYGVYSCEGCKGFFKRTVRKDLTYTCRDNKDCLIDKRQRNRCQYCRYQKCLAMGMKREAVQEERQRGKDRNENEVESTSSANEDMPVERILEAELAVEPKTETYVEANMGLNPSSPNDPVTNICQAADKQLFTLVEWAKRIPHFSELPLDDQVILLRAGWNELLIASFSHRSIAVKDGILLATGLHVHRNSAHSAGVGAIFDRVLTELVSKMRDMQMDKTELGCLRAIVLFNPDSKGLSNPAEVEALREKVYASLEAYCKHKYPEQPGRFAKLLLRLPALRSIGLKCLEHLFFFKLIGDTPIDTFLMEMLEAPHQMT

[7] = molecular target: Thyroid hormone receptor beta (Homo sapiens) (UniProt P10828); assay: qHTS assay for small molecule agonists of thyroid hormone receptor beta signaling (AID 588545; calls by dose curve); settings: TR-UAS-bla GripTite HEK 293, beta-lactamase ratio, agonist mode, 18 h; series mostly up to 76.7 µM
Thyroid hormone receptor beta (Homo sapiens), sequence (P10828 whole entry, looked up): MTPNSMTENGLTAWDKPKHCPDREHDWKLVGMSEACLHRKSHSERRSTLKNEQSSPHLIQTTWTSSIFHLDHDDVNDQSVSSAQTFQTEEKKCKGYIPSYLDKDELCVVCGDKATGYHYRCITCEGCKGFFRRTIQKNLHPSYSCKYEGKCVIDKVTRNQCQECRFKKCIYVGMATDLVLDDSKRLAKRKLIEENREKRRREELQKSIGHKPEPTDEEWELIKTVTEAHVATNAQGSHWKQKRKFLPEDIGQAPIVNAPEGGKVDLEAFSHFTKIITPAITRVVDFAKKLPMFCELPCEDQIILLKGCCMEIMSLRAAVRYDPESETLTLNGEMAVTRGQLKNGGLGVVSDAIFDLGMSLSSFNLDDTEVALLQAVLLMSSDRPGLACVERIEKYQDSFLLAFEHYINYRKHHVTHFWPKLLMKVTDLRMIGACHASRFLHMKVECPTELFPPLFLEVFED
In short: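 Agonist activity was read as beta-lactamase CCF4 fluorescence (405 ex, 460/530 em), scaled between DMSO (0%) and 10 nM T3 (100%), then Hill-fitted for EC50 and efficacy. HEK 293 TR-UAS-bla cells in 2% charcoal/dextran FBS medium were exposed 18 h at 37 C.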

[8] = qHTS assay for small molecule antagonists of retinoid X receptor alpha signaling (AID 588546; active = well fitted inhibition curve with a large enough effect in the signal ratio, with a control signal flat, not every such curve was filed as active; the % refers to the signal ratio;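 note: cells stimulated with 9-cis-retinoic acid as agonist; % is set by controls: 0 for no effect and ±100 for the full control effect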); settings: HEK293T RXRa-UAS-bla, beta-lactamase ratio, antagonist mode; measured here: W530 green channel, cytotoxicity proxy
In short: (§2)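 Beta-lactamase reporter inhibition, read as CCF4 fluorescence ratio (ex 405, em 460/530 nm) after 2 h at RT. HEK293T UAS-bla cells, 2500/well, were stimulated with 9-cis-RA at 500 or 100 nM final alongside test compound for 18 h at 37 C.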

[9] = molecular target: Thyroid hormone receptor beta (Homo sapiens) (UniProt P10828); assay: qHTS assay for small molecule antagonists of thyroid hormone receptor beta signaling (AID 588547; active = well fitted inhibition curve with a large enough effect in the signal ratio, with a control signal flat, not every such curve was filed as active; the % refers to the signal ratio;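 note: cells stimulated with 0.4 nM T3 agonist during compound exposure; % is set by controls: 0 for no effect and ±100 for the full control effect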); settings: TR-UAS-bla HEK293, beta-lactamase ratio, antagonist mode, 18 h
In short: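 Inhibition of T3-driven (0.4nM final) beta-lactamase reporter activity was measured over 0.59 nM to 92 uM compound after 18 h at 37 C. The cells were GripTite HEK293 TR-UAS-bla in charcoal/dextran-stripped serum, with CCF4 ratio read-out and IC50 from Hill fits.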

[10] = qHTS assay for small molecule activators of the p53 signaling pathway (AID 651743; active = well fitted activation curve with a large enough effect in the signal ratio, not every such curve was filed as active; the % refers to the signal ratio; note: % of control where 0% means no effect); settings: HCT-116 p53RE-bla, beta-lactamase FRET ratio, 16 h; activation: stronger effect = higher value
In short: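 After 16 hours compound treatment at 37 C, HCT-116 cells stably expressing p53RE-driven beta-lactamase were loaded with LiveBLAzer B/G FRET substrate for 2 hours at room temperature. Fluorescence intensity served as the p53 activation read-out.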

[11] = qHTS assay for small molecule activators of the nuclear factor-kappa B (NF-kB) signaling pathway (AID 651749; active = well fitted activation curve with a large enough effect in the signal ratio; the % refers to the signal ratio; note: % of control where 0% means no effect); settings: NF-kB-bla ME-180 cells, beta-lactamase FRET ratio, 16 h; activation: stronger effect = higher value
In short: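 Activation measured after 16 hr compound treatment at 37C, 5% CO2, of 2,000 ME-180 cells/well stably expressing an NF-kB response element–driven beta-lactamase reporter, via FRET-disruption fluorescence.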

[12] = qHTS assay for environmental chemicals that activate the Aryl hydrocarbon Receptor (AhR) signaling pathway (AID 651777); settings: 1A2-DRE human hepatoma cells, luciferase, 24 h; activation: stronger effect = higher value; note: % of control where 0% means no effect; nearly all actives have a fitted effect of over 15% in size
In short: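 Human hepatoma 1A2-DRE cells stably carrying a DRE/CYP1A2 promoter–luciferase reporter, 1,200 cells/well, exposed to compound 24 hr at 37 C. Luciferase read by One-Glo luminescence after 30 min at room temperature; increased signal marks AhR activation.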

[13] = qHTS assay for small molecule agonists of the antioxidant response element (ARE) signaling pathway measured by Nrf2-dependant transcriptional activity (AID 720636; active = well fitted curve in the direction sought with a large enough effect in the repeat runs; an effect the other way counts as inactive or inconclusive; note: % of control where 0% means no effect); settings: ARE-luc HepG2, Nrf2 luciferase reporter, 16 h; series mostly up to 92.4 µM
In short: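 ARE-luc HepG2 cells carrying an Nrf2-responsive luciferase reporter, in medium with 1% dialyzed FBS, exposed to compound for 16 hr at 37 C, 5% CO2. Luminescence read 30 min after ONE-Glo addition.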

[14] = qHTS assay for small molecule agonists of the antioxidant response element (ARE) signaling pathway measured by Nrf2-dependant transcriptional activity - cell viability counter screen (AID 720653; active = well fitted curve in the direction sought with a large enough effect in the repeat runs; an effect the other way counts as inactive or inconclusive; note: % is set by controls: 0 for no effect and ±100 for the full control effect); settings: ARE-bla HepG2 viability, CellTiter-Glo ATP luminescence, 16 h; max response: stronger effect = lower value
In short: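 Cytotoxicity counter screen: intracellular ATP quantified by CellTiter-Glo luminescence in the same ARE-bla HepG2 plates, after 16 h compound exposure and a 2 h beta-lactamase substrate step.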

[15] = qHTS assay for cell viability of HEK293 cells (AID 743288); settings: ATP luminescence (CellTiter-Glo), 18 h; max response: stronger effect = lower value; note: % is set by controls: 0 for no effect and ±100 for the full control effect; nearly all actives have a fitted effect of over 50% in size
In short: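 Viable-cell counts were inferred from luciferase-based ATP content in HEK293 cells seeded at 2,000/well, pre-incubated ≥5 h, then dosed with DMSO-solubilised compounds for 18 h at 37 C.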

[16] = qHTS assay for cell viability of the p53RE-bla HCT-116 cell line (AID 743292); settings: p53RE-bla HCT-116 viability, ATP luminescence, 16 h; series mostly up to 95 µM; note: % is set by controls: 0 for no effect and ±100 for the full control effect; nearly all actives have a fitted effect of over 55% in size
In short: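 CellSensor p53RE-bla HCT-116 cells (4,000/well) pre-incubated 5 h at 37 C, then exposed to compounds in DMSO for 16 h at 37 C. Viability read as ATP content by CellTiter-Glo luminescence after 30 min at room temperature.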

[17] = molecular target: Nuclear receptor subfamily 1 group I member 2 (Rattus norvegicus) (UniProt Q9R1A7); assay: qHTS assay for small molecule activators of the rat pregnane X receptor (rPXR) signaling pathway (AID 651751; call rule not given here; note: 0% is about no effect); settings: rPXR reporter cells, luciferase (One-Glo), 24 h
Nuclear receptor subfamily 1 group I member 2 (Rattus norvegicus), sequence (Q9R1A7 whole entry, looked up): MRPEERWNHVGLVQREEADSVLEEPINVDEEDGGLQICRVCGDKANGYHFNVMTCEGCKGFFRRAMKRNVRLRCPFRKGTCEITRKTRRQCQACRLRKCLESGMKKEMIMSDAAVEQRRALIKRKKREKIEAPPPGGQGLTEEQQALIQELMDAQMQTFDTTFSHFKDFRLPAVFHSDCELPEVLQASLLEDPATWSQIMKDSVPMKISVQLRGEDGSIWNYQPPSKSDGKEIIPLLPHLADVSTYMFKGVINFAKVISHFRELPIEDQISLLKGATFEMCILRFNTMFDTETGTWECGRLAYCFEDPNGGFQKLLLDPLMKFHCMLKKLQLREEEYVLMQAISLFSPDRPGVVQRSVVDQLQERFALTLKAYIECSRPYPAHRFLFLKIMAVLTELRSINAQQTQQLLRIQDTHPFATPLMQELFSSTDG

[18] = qHTS assay for small molecule activators of the human pregnane X receptor (PXR) signaling pathway (AID 720659; call rule not given here; note: 0% is about no effect); settings: DPX-2 HepG2 CYP3A4-luciferase, 24 h; series mostly up to 92.3 µM
[19] = molecular target: Retinoic acid receptor RXR-alpha (Homo sapiens) (UniProt P19793); assay: qHTS assay for small molecule antagonists of retinoid X receptor alpha signaling (AID 588546); settings: HEK293T RXRa-UAS-bla, beta-lactamase ratio, antagonist mode;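 note: cells stimulated with 9-cis-retinoic acid as agonist; % is set by controls: 0 for no effect and ±100 for the full control effect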
In short: as §2

[20] = molecular target: Peroxisome proliferator-activated receptor alpha (Homo sapiens) (UniProt Q07869); assay: qHTS assay for small molecule agonists of the peroxisome proliferator-activated receptor alpha (PPARalpha) signaling pathway (AID 651778); settings: PathHunter PPARalpha complementation, chemiluminescence, 6 h; max response: stronger effect = higher value; note: % of control where 0% means no effect
Peroxisome proliferator-activated receptor alpha (Homo sapiens), sequence (Q07869 whole entry, looked up): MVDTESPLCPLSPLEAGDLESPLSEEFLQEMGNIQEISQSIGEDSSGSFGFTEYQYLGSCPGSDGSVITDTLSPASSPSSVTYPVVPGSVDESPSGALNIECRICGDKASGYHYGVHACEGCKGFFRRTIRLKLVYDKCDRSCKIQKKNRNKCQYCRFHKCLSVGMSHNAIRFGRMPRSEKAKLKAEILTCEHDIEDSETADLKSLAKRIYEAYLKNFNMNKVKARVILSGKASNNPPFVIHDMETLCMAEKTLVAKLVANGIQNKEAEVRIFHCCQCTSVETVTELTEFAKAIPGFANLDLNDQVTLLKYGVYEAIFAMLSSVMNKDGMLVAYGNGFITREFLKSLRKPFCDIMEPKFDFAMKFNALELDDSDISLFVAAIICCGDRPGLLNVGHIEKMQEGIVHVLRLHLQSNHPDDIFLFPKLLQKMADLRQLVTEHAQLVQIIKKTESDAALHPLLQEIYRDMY
In short: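 Chemiluminescence from complemented enzyme reported PPARalpha activation in cells after 6 hr of compound treatment at 37 C. The detection reagent was incubated for 60 min at room temperature, and compounds were scored as agonists.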

CC(C)=CCC[C@@H](C)[C@H]1CC[C@@]2(C)C3=C(CC[C@]12C)[C@@]1(C)CC[C@H](O)C(C)(C)[C@@H]1CC3
0.0546%: max response [8]
-27.3%: max response [5]
inactive: Potency [2] | Potency [3] | outcome [4] | Potency [6] | Potency [7] | activity change % (negative = inhibition) [9] -4.34% | activation [10] 2.67% | activation [11] 1.26% | activation [12] 1.89% | Potency [13] | max response [14] 3.07% | max response [15] -4.2% | Potency [16] | max response [17] 0.187% | outcome [18]
37.7%: max response [1]

CCN(Cc1cccc(S(=O)(=O)O)c1)c1ccc(C(=C2C=CC(=[N+](CC)Cc3cccc(S(=O)(=O)[O-])c3)C=C2)c2ccccc2)cc1
inactive: Potency [7] | activity change % (negative = inhibition) [9] -4.54% | activation [10] -2.82% | activation [11] -0.828% | activation [12] -1.94% | max response [14] -9.88% | max response [15] -13.6% | Potency [16] | max response [17] -0.0295% | outcome [18]
16.5%: max response [8]

CCCCC/C=C\C/C=C\CCCCCCCC(=O)OC
inactive: Potency [2] | Potency [6] | Potency [7] | max response [19] -5.56% | activity change % (negative = inhibition) [9] -14.4% | activation [10] -2.82% | activation [11] -0.453% | activation [12] 1.77% | max response [20] -0.289% | Potency [13] | max response [14] -4.45% | max response [15] -12.5% | Potency [16] | max response [17] -0.654% | outcome [18]
-7.14%: max response [5]
7.06%: max response [8]
10.1%: max response [1]

CCCCOCCOCCO
inactive: Potency [3] | outcome [4] | Potency [6] | Potency [7] | max response [19] -25.6% | activity change % (negative = inhibition) [9] 15.3% | activation [10] 0.276% | activation [11] -0.601% | activation [12] 0.311% | max response [20] -0.568% | Potency [13] | max response [14] 3.56% | max response [15] -12.6% | Potency [16] | max response [17] -2.42% | outcome [18]
1.46%: max response [8]
-10.9%: max response [5]

C=CC(=O)OCC(C)OCC(C)OCC(C)OC(=O)C=C (stereo not drawn)
41.6%: max response [1]
-8.39%: max response [5]
-20.7%: max response [8]
inactive: Potency [2] | Potency [3] | outcome [4] | Potency [6] | Potency [7] | max response [19] 10.6% | activity change % (negative = inhibition) [9] 0.874% | activation [10] 0.712% | activation [12] -0.0895% | max response [20] -2.39% | Potency [13] | max response [14] -8.01% | max response [15] -1.74% | Potency [16] | max response [17] -2.64% | outcome [18]

C[Si]1(C)O[Si](C)(C)O[Si](C)(C)O1
inactive: Potency [2] | Potency [3] | outcome [4] | Potency [6] | Potency [7] | max response [19] 2.26% | activity change % (negative = inhibition) [9] 5.16% | activation [10] -3.38% | activation [11] -0.149% | activation [12] 1% | max response [20] 0.478% | Potency [13] | max response [15] -1.41% | Potency [16] | max response [17] -5.54% | outcome [18]
-6.48%: max response [8]
-4.52%: max response [5]
-11.7%: max response [1]
